Reference: the supplement of paper PMC10849652
The full data set covers some 7,900 targets. This sample favours those with a hit. About 0.6% of all pairs of compound and target were hits. Unmarked numbers belong to inactive results.

Columns and labels:
Test in all cases: log2 fold change, soluble protein after heating vs DMSO (PISA); higher = thermal stabilisation; K562 cells, 10 uM, 30 min; active = over 0.2 and 3.5 SD of the protein, either way, in both replicates (recomputed)
[1] = compound: CS(=O)(=O)c1ccc(-c2cnc(N)c(C(=O)Nc3ccccc3)n2)cc1
In short: (§1)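 K562 cells at 2×10^6 cells/mL were treated for 30 min with 10 μM compound, and aliquots were heated for 3 min over 48°C-58°C before pooling. Extraction used PBS with 0.5% NP-40 at 4°C, and soluble protein was the supernatant after 21,000xg for 90 min, measured by TMTpro 16plex LC-MS/MS with channel sums equalised. Thermal stability values, relative to control samples and from duplicates, are log2 fold changes.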

crizotinib = compound: C[C@@H](Oc1cc(-c2cnn(C3CCNCC3)c2)cnc1N)c1c(Cl)ccc(F)c1Cl [crizotinib]
In short: as §1

[2] = compound: C[C@@H]1COCCN1C2=NC(=NC(=C2)C3(CC3)S(=O)(=O)C)C4=C5C=CNC5=CC=C4
In short: as §1

[3] = compound: C[C@H](C1=CC=C(C=C1)C(=O)NC2=C3C=CNC3=NC=C2)N
In short: as §1

duvelisib = compound: C[C@H](Nc1ncnc2nc[nH]c12)c1cc2cccc(Cl)c2c(=O)n1-c1ccccc1 [duvelisib]
In short: as §1

gandotinib = compound: Cc1cc(Nc2cc(CN3CCOCC3)c3nc(C)c(Cc4ccc(Cl)cc4F)n3n2)n[nH]1 [gandotinib]
In short: as §1

tozasertib = compound: Cc1cc(Nc2cc(N3CCN(C)CC3)nc(Sc3ccc(NC(=O)C4CC4)cc3)n2)n[nH]1 [tozasertib]
In short: as §1

[4] = compound: Cc1cc(SCc2sc(-c3ccc(C(F)(F)F)cc3)nc2C)ccc1OCC(=O)O
In short: as §1

doramapimod = compound: Cc1ccc(-n2nc(C(C)(C)C)cc2NC(=O)Nc2ccc(OCCN3CCOCC3)c3ccccc23)cc1 [doramapimod]
In short: as §1

ispinesib = compound: Cc1ccc(C(=O)N(CCCN)[C@@H](c2nc3cc(Cl)ccc3c(=O)n2Cc2ccccc2)C(C)C)cc1 [ispinesib]
In short: as §1

bafetinib = compound: Cc1ccc(NC(=O)c2ccc(CN3CC[C@H](N(C)C)C3)c(C(F)(F)F)c2)cc1Nc1nccc(-c2cncnc2)n1 [bafetinib]
In short: as §1

[5] = compound: Cc1cccc(CC(=O)N2CCc3c2ccc(-c2cn(C)c4ncnc(N)c24)c3F)n1
In short: as §1

nilotinib = compound: Cc1cn(-c2cc(NC(=O)c3ccc(C)c(Nc4nccc(-c5cccnc5)n4)c3)cc(C(F)(F)F)c2)cn1 [nilotinib]
In short: as §1

[6] = compound: Cc1nc(Nc2n[nH]c3c2CN(C(=O)N[C@H](CN(C)C)c2ccccc2)C3(C)C)c2sccc2n1
In short: as §1

dasatinib = compound: Cc1nc(Nc2ncc(C(=O)Nc3c(C)cccc3Cl)s2)cc(N2CCN(CCO)CC2)n1 [dasatinib]
In short: as §1

[7] = compound: Cc1ncc(-c2ccnc(Nc3ccc(S(C)(=O)=O)cc3)n2)n1C(C)C
In short: as §1

[8] = compound: Cn1cc(-c2ccc3c(c2)CCN3C(=O)Cc2cccc(C(F)(F)F)c2)c2c(N)ncnc21
In short: as §1

[9] = compound: Cn1cc(-c2ccc3nnc(C(F)(F)c4ccc5ncccc5c4)n3n2)cn1
In short: as §1

tipifarnib = compound: Cn1cncc1[C@@](N)(c1ccc(Cl)cc1)c1ccc2c(c1)c(-c1cccc(Cl)c1)cc(=O)n2C [tipifarnib]
In short: as §1

mubritinib = compound: FC(F)(F)c1ccc(/C=C/c2nc(COc3ccc(CCCCn4ccnn4)cc3)co2)cc1 [mubritinib]
In short: as §1

UniProt P55209, sequence (P55209 whole entry, looked up): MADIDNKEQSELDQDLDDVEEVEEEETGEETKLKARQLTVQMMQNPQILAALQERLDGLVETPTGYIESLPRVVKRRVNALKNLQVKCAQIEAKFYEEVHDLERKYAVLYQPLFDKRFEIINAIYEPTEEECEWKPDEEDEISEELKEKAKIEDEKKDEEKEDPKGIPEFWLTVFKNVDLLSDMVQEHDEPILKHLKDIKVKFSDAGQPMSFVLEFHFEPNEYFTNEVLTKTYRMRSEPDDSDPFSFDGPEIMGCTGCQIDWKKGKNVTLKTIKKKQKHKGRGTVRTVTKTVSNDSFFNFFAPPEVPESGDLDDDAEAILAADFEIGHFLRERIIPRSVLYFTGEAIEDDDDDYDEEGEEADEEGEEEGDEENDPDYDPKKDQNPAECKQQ
UniProt Q9ULX3, sequence (Q9ULX3 whole entry, looked up): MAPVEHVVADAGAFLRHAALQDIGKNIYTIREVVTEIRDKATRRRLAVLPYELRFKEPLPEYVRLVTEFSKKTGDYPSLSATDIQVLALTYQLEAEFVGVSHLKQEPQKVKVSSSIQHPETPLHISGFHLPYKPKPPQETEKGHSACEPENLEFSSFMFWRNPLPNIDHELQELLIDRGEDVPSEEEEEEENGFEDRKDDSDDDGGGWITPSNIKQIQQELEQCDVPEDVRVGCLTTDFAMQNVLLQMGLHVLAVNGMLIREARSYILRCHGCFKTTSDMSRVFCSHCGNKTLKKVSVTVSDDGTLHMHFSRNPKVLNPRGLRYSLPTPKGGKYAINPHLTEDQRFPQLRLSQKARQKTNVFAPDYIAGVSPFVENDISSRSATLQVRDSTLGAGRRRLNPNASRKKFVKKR
UniProt Q15102, sequence (Q15102 whole entry, looked up): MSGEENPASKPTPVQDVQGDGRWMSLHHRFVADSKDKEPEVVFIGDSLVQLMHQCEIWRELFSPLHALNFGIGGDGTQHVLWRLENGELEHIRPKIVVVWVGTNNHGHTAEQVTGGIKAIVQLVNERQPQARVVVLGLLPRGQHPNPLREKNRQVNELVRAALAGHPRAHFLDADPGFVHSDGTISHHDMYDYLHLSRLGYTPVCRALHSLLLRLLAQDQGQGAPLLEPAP
UniProt Q9NZT2, sequence (Q9NZT2 whole entry, looked up): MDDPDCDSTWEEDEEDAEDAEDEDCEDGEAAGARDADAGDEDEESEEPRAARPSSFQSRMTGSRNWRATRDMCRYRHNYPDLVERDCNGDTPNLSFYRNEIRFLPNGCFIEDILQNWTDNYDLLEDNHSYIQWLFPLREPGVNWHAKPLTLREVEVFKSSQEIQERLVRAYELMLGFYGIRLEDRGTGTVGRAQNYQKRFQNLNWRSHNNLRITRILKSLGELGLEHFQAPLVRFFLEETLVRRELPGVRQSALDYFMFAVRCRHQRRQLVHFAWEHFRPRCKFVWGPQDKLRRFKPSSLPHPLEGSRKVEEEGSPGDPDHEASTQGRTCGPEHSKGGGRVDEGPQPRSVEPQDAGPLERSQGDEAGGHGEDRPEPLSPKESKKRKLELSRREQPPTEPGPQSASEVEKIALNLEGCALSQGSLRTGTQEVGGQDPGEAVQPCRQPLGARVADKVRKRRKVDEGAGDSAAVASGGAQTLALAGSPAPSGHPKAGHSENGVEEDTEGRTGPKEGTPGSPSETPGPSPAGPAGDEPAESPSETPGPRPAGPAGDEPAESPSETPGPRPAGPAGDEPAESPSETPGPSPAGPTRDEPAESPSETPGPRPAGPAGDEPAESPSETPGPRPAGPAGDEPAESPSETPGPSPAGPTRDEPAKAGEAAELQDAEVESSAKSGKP
UniProt P52701, sequence (P52701 whole entry, looked up): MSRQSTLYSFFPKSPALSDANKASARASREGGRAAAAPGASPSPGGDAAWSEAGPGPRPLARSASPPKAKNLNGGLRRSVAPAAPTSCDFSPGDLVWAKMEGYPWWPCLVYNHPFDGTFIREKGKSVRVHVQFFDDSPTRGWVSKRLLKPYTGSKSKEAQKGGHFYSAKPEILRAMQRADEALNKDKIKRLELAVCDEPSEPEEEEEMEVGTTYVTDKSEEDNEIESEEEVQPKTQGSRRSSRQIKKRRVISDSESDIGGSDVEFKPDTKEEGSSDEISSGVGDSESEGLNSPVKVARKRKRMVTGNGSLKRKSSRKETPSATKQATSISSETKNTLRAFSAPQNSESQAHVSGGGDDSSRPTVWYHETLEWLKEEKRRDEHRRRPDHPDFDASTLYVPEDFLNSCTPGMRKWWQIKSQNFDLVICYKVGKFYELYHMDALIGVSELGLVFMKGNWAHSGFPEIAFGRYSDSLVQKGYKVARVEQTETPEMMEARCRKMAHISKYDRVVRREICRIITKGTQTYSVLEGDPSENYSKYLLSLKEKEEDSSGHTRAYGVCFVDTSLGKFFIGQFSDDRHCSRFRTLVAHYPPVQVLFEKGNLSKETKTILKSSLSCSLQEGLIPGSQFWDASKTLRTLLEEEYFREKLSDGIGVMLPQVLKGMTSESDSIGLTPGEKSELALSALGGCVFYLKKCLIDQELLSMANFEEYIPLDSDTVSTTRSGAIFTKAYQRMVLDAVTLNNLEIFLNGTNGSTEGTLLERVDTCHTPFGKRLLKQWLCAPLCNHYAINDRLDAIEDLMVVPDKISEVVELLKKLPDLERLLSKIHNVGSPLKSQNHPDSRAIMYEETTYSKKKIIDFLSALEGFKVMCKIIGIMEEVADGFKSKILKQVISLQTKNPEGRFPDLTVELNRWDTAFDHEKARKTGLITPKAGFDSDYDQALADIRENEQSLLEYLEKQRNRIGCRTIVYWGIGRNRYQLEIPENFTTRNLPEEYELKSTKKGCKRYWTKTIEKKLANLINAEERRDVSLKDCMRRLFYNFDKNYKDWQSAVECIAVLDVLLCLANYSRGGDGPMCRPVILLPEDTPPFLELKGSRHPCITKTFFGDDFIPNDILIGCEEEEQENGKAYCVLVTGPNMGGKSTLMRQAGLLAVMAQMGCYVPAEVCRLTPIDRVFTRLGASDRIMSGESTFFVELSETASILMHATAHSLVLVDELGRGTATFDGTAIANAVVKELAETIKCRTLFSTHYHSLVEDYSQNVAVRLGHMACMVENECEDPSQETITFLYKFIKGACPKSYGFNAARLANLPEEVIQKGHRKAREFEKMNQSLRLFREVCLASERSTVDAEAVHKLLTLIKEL
UniProt Q8N543, sequence (Q8N543 whole entry, looked up): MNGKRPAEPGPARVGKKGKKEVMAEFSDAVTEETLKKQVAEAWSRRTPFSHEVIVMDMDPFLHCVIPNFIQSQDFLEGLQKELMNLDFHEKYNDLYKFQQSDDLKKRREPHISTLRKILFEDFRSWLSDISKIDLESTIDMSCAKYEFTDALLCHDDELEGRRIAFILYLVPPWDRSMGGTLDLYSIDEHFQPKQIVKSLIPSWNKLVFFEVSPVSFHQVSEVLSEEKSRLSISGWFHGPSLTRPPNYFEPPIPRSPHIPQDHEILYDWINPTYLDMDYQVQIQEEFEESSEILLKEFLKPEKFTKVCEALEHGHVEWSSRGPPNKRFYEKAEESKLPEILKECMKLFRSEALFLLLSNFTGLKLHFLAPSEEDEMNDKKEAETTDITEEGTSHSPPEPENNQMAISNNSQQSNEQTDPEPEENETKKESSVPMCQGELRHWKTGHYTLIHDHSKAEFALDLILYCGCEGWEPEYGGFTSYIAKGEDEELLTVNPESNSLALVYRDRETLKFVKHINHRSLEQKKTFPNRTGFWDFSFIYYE
UniProt O60313, sequence (O60313 whole entry, looked up): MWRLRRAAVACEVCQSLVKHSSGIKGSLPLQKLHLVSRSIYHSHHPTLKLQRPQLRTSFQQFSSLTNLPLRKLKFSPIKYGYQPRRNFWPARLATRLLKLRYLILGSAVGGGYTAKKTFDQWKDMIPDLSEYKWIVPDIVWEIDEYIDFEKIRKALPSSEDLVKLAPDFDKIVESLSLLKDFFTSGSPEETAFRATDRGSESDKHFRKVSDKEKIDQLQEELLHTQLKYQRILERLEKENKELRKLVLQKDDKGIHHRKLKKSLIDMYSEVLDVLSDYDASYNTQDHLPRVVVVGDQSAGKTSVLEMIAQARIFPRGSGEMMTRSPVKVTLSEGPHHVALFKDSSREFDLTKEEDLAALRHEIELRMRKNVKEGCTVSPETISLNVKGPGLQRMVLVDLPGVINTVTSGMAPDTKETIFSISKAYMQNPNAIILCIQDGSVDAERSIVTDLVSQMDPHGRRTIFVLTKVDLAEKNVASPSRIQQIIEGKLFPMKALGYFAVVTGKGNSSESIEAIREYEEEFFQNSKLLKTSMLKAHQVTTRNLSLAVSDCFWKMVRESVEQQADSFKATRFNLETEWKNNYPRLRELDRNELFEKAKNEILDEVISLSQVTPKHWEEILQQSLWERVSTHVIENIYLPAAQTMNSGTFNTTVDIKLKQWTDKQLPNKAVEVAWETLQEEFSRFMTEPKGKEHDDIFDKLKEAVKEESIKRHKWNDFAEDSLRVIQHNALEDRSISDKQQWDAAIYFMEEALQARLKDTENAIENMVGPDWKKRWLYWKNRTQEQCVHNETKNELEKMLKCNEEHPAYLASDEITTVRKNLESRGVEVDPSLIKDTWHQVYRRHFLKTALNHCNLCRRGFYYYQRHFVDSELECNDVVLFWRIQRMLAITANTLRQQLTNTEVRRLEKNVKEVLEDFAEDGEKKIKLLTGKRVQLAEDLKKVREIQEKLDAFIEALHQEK

Target	log2 fold change [1]	log2 fold change (crizotinib)	log2 fold change [2]	log2 fold change [3]	log2 fold change (duvelisib)	log2 fold change (gandotinib)	log2 fold change (tozasertib)	log2 fold change [4]	log2 fold change (doramapimod)	log2 fold change (ispinesib)	log2 fold change (bafetinib)	log2 fold change [5]	log2 fold change (nilotinib)	log2 fold change [6]	log2 fold change (dasatinib)	log2 fold change [7]	log2 fold change [8]	log2 fold change [9]	log2 fold change (tipifarnib)	log2 fold change (mubritinib)
MSH6 (UniProt P52701)	0.075	-0.427	0.152	-0.018	0.009	-0.196	0.099	0.185	-0.053	-0.087	-0.019	0.101	-0.116	-0.179	-0.325	-0.1	0.139	0.167	-0.174	0
OGFR (UniProt Q9NZT2)	0.074	-0.067	0.034	0.19	-0.016	-0.058	0.021	0.133	0.082	-0.068	-0.041	0.114	-0.024	-0.093	-0.114	-0.008	0.036	-0.002	0.025	0.328 (active)
NOB1 (UniProt Q9ULX3)	0.012	-0.142	-0.033	0.15	-0.046	0.019	-0.067	0.113	0	-0.038	0.014	0.093	-0.044	-0.005	-0.054	-0.045	-0.003	0.059	-0.106	-0.043
NAP1L1 (UniProt P55209)	0.018	-0.025	-0.122	-0.021	0.068	-0.09	0.045	-0.016	0.009	0.04	-0.018	-0.094	0.009	-0.044	0.05	0.022	-0.004	-0.039	0.001	-0.014
OPA1 isoform 2 (UniProt O60313)	0.056	-0.326 (active)	0.048	-0.003	0.034	-0.063	-0.075	0.054	-0.031	-0.337 (active)	-0.022	0.069	-0.039	-0.025	-0.169	-0.004	0.054	-0.031	-0.12	0.062
PAFAH1B3 (UniProt Q15102)	0.059	0.041	0.165	-0.039	0.123	-0.062	-0.035	0.031	-0.009	0.014	0.003	0.058	0.008	-0.031	-0.065	-0.011	0.192	0.039	-0.163	0.075
OGFOD1 (UniProt Q8N543)	0.034	-0.001	0.042	0.003	0.046	-0.009	-0.02	-0.021	-0.015	-0.043	-0.042	-0.033	-0.015	0.039	-0.009	-0.021	0.01	0.078	-0.05	-0.04
MRPS25 (UniProt P82663)	-0.018	-0.082	-0.103	0.165	0.009	-0.109	0.017	0.121	-0.083	-0.438 (active)	0.125	0.158	-0.144	-0.043	-0.105	0.044	0.037	0	-0.077	0.069
